{
  "source": "PubChem BioAssay (NCI)",
  "note": "This is part of a sample that, as a whole, favours compounds with a hit. Of some 83,000 tested, about 20% had one in any assay.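 The endpoint reported here, percent growth, reads 100 for growth as untreated, 0 for no net growth and -100 for all cells dead.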 Unmarked numbers belong to inactive results. Activity calls are given as the source filed them. Rule for the calls: active = growth percent below 10; inactive = the rest.",
  "data": [
    {"test_system": "CAKI-1 renal", "test": "NCI-60 one-dose screen, 48 h (100 = growth as untreated, 0 = no growth, -100 = all killed)", "conditions": "10 µM unless noted", "values": [
      {"compound": "O=C(Nc1ccc(CN2CCOCC2)c(C(F)(F)F)c1)c1nc2ccc3[nH]ncc3c2c2c1CCCC2", "growth": "80.9%"},
      {"compound": "CC(C)[C@H]1CCC2=C3CC[C@]45OC(=O)[C@@]6(CCC(C)(C)C[C@H]64)CC[C@@]5(C)[C@]3(C)CC[C@@]21C", "growth": "53.7% [100 µM]"},
      {"compound": "Cc1ccc2c(c1)/C(=N\\N=C/c1cn(C(C)C)c3ccccc13)C(=O)N2", "growth": "64.4%"},
      {"compound": "COc1ccc(C(=O)c2nccc3cc(OC)c(OC)cc23)cc1OC", "growth": "75.8%"},
      {"compound": "Nc1cc(C(=O)O)[nH]c(=S)n1", "growth": "94.9%"},
      {"compound": "CC1(C)CC[C@]2(C(=O)O)CC[C@]3(C)C(=CC[C@@H]4[C@@]5(C)C/C(=C/c6cccnc6)[C@H](O)C(C)(C)[C@@H]5CC[C@]43C)[C@@H]2C1", "growth": "5.69% [100 µM] (active)"},
      {"compound": "ClC1=C(Cl)C(Cl)=C(Cl)C1=Cc1ccccc1", "growth": "-37.9% (active)"},
      {"compound": "CCCCC(CCCCCC(CCCC)C1NC(C)Cc2cc(OC)c(OC)cc21)C1NC(C)Cc2cc(OC)c(OC)cc21", "note": "(stereo not drawn)", "growth": "-63.9% (active)"},
      {"compound": "COc1ccccc1S(=O)Nc1ccccc1", "note": "(stereo not drawn)", "growth": "98.2%"},
      {"compound": "Cc1cnc(N)nc1OCC(C)(C)CNC(=O)c1cccc(-c2ccc(S(=O)(=O)Nc3ccc4c(c3)N(C(=O)C3CC3)CCC4)cc2)c1", "growth": "52.1%"},
      {"compound": "C=C(C)[C@@H]1CC[C@]2(COC(=O)c3ccccc3C(=O)O)CC[C@]3(C)[C@H](CC[C@@H]4[C@@]5(C)CC[C@H](OC(=O)c6ccccc6C(=O)O)C(C)(C)[C@@H]5CC[C@]43C)[C@@H]12", "growth": "10.7% [100 µM]"},
      {"compound": "Cc1cc(N2CCCCCC2)nc(N2CCN(CC(=O)Nc3ccc4c(ccn4Cc4ccccc4)c3)CC2)n1", "growth": "33.3%"},
      {"compound": "CC1(C)C(=O)/C(=C\\c2cccnc2)C[C@]2(C)[C@H]3CC[C@@H]4[C@H]5[C@H](C(=O)/C=C/c6cccnc6)CC[C@]5(C(=O)O)CC[C@@]4(C)[C@]3(C)CC[C@@H]12", "growth": "-66% [100 µM] (active)"},
      {"compound": "CCN(CC)CCSC(=O)C(O)(c1ccccc1)C1CCCC1", "note": "(stereo not drawn)", "growth": "92%"},
      {"compound": "O=C(NNc1ccc(-c2ccccc2)nn1)c1ccccc1", "growth": "82.2%"},
      {"compound": "Cc1cc2c(C(C)C)c(O)c(O)c(C=NCc3ccoc3)c2c(O)c1-c1c(C)cc2c(C(C)C)c(O)c(O)c(C=NCc3ccco3)c2c1O", "growth": "54%"},
      {"compound": "c1ccc(-c2nnc(-c3c[nH]c4ncccc34)s2)cc1", "growth": "53.3%"},
      {"compound": "Cc1ccc(-c2cc(-c3ccc(C)cc3)nc(NCCNc3ccnc4cc(Cl)ccc34)n2)cc1", "growth": "-47.8% (active)"},
      {"compound": "Cn1cc(-c2noc(C(=O)c3cn(C)c4ncccc34)n2)c2ccccc21", "growth": "86.2%"},
      {"compound": "Cc1cc(NN=C(c2ccc(O)cc2)c2ccc(O)cc2)c([N+](=O)[O-])cc1[N+](=O)[O-]", "growth": "65.1%"},
      {"compound": "O=C(C[n+]1ccn(CC(OCc2ccc(Cl)cc2Cl)c2ccc(Cl)cc2Cl)c1)c1ccc(F)cc1", "note": "(stereo not drawn)", "growth": "79.7%"},
      {"compound": "COc1cc(-c2nc(SCCC(C)C)nc(Nc3ccc(S(N)(=O)=O)cc3)c2C#N)cc(OC)c1OC", "growth": "17.1%"},
      {"compound": "CC(C)=CCC[C@](C)(O)[C@H]1CC[C@]2(C)[C@@H]1CC[C@@H]1[C@@]3(C)CC[C@H](OC(=O)CCC(=O)O)C(C)(C)[C@@H]3CC[C@]12C", "growth": "21.4% [100 µM]"},
      {"compound": "C=C(C)[C@@H]1CC[C@]2(C)[C@H](CC[C@@H]3[C@@H]([C@@](C)(O)CCC=C(C)C)CC[C@]32C)[C@@]1(C)CCC(=O)O", "growth": "2.11% [100 µM] (active)"},
      {"compound": "O=C(CCN1CCCCC1)c1ccc2ccccc2c1", "growth": "98.1%"},
      {"compound": "O=C(N/N=C/c1c(Cl)cccc1Cl)c1cccc(Nc2ccnc(C(F)(F)F)c2)c1", "growth": "88%"},
      {"compound": "CCc1ccc(C2=C/C(=C/c3ccccc3)C(=O)N2CCc2ccc(S(N)(=O)=O)cc2)cc1", "growth": "67.8%"},
      {"compound": "COc1cc2c(cc1OCCCCCOc1ccc(-n3c(C)nc4ccccc4c3=O)cc1)N=C[C@@H]1CCCN1C2=O", "growth": "4.3% (active)"},
      {"compound": "CCN(CCO)CCC(=O)c1ccc([N+](=O)[O-])cc1", "growth": "102%"},
      {"compound": "COc1c(B(O)O)cccc1-c1nc2ccc3[nH]ncc3c2c2c1CCC2", "growth": "16.6%"},
      {"compound": "Cc1ccc(-c2cc(O)c(-c3ccc(C)cc3C)cc2O)c(C)c1", "growth": "39.7%"},
      {"compound": "C=C(C)[C@@H]1CC[C@]2(c3ncc(C)o3)CC[C@]3(C)[C@H](CC[C@@H]4[C@@](C)(CCC#N)[C@H](C(=C)C)CC[C@]43C)[C@@H]12", "growth": "-96.4% [100 µM] (active)"},
      {"compound": "Nc1nc(Nc2ccccc2)c2ncn(Cc3ccc4c(c3)OCO4)c2n1", "growth": "31.5%"},
      {"compound": "CC(=O)OC[C@]12CC[C@@H](C(=O)CBr)[C@@H]1[C@H]1CC[C@@H]3[C@@]4(C)CCCNC(C)(C)[C@@H]4CC[C@@]3(C)[C@]1(C)CC2", "growth": "-96.1% [100 µM] (active)"},
      {"compound": "C[C@@H]1C[C@H]2C(=O)O[C@@H](C)[C@H](NC(=O)[C@H](Cc3cc(F)cc(F)c3)NC(=O)Nc3ccc(Cl)cc3F)C(=O)N3C[C@H](O)C[C@H]3C(=O)N3CCN(C)C[C@H]3C(=O)N[C@@H](C)C(=O)N2C1", "growth": "72.7%"},
      {"compound": "COC(=O)C(=Cc1ccccc1[N+](=O)[O-])C(=O)OC", "growth": "31.2%"},
      {"compound": "CC1Cc2c(Cl)ncnc2N(C)c2ccc(Cl)cc21", "note": "(stereo not drawn)", "growth": "8.59% (active)"},
      {"compound": "CC1(C(=O)O)CCC(N)(C(=O)O)C1(C)C", "note": "(stereo not drawn)", "growth": "114%"}
    ]}
  ]
}
